# In PubChem BioAssay AID1631 (National Center for Advancing Translational Sciences (NCATS), 2009):
# The campaign covered roughly 260,000 compounds. About 890 (0.34%) were called active. Not shown: some 1% with an inconclusive outcome. The sample holds actives, similar compounds and a random draw of the others, so the mix is not that of the screen. Unmarked numbers belong to inactive results. Calls come from the whole dose curve; as a rule, active = well fitted activation curve with a large enough effect; inconclusive = small, poorly fitted or top-dose-only effect; inactive = no such curve, though single readings can be large or run the other way.
# Biological target: Pyruvate kinase PKM (Homo sapiens) (UniProt P14618)
# Sequence (P14618 whole entry, looked up, canonical isoform): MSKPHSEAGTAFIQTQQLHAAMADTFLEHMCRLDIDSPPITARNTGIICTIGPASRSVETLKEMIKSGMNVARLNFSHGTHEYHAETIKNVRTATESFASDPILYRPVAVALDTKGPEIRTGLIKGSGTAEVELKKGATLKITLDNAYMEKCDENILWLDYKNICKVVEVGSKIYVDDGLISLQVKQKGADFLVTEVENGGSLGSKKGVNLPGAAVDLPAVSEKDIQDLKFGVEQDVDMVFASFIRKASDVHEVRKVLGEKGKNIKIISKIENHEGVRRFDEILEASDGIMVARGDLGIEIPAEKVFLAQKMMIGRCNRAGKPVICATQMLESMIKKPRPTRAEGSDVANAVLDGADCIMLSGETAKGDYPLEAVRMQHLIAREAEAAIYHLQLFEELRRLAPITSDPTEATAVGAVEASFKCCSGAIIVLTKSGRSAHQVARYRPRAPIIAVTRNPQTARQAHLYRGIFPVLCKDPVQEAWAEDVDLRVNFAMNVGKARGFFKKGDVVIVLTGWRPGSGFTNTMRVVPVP
# Experiment: qHTS Assay for Activators of Human Muscle isoform 2 Pyruvate Kinase; note: nearly all actives have a fitted effect of over 55% in size
# Settings: purified PKM2, Kinase-Glo ATP luminescence; Potency: activation; series mostly up to 57.5 µM; activation: at the top concentration
# Excerpt: NIH Chemical Genomics Center [NCGC] Matthew G. Vander Heiden, M.D., Ph.D. [Harvard Medical School, 77 Avenue Louis Pasteur, Boston, MA 02115] MLPCN Grant: 1 R03 MH085679-01 NCGC Assay Overview: Human pyruvate kinase muscle 2 (hPK-M2) enzyme was supplied as a highly purified (>95% pure) preparation from Harvard Medical School and assayed for its ability to generate ATP from ADP using phosphoenolpyruvate (PEP) as a substrate. ATP generation was detected in a coupled reaction by luciferase-mediated luminescence, an ATP-dependent process. […] The enzyme was assayed at an intermediate level of activity to screen for both inhibitors and activators.
# NCGC Assay Protocol Summary: Three uL of substrate mix (at r.t.) in assay buffer (50 mM Imidazole pH7.2, 50 mM KCl, 7 mM MgCl2, 0.01% Tween 20, 0.05% BSA) was dispensed into white solid bottom 1,536 well microtiter plates so that the final concentrations of substrates in the assay were 0.1 mM ADP and 0.5 mM PEP. 23 nL of compound were delivered by a pin tool and 1 uL of enzyme mix in assay buffer (4 degree Celsius) was added. Plates were incubated at room temperature for 1 hour. Two uL of detection mix (Kinase-Glo, Promega; at 4 degree Celsius protected from light) was added and luminescence read by a ViewLux (Perkin Elmer) at 5 second exposure/plate. Data were normalized to the uninhibited and AC100 inhibition (no enzyme). To monitor activation, the first column contained a titration of the activator, NCGC00031955-01 (16-point 1:2 dilutions in duplicate starting at 57 uM) and the first 16 rows of column 4 contained 57 uM of NCGC00031955-01.
# % is set by controls: 0 for no effect and ±100 for the full control effect; potency is the fitted concentration of half-maximal effect.
SMILES,activation,Potency
Cc1ccccc1CN1C[C@@H]2C[C@@H](c3cn(C)nc3-c3ccccc3)N3CCC[C@@]23C1=O,–,5.62 µM (active)
Brc1c(CSc2nncc3ccccc23)nc2ccccn12,–,4.47 µM (active)
CCC1CCCCN1C(=S)Nc1ccc(S(=O)(=O)Nc2ncccn2)cc1 (configuration not stated),-19.6%,–
CCCOc1ccc(/C=N/NC(=O)C2CC2)c(OCCC)c1,-0.336%,–
CCCNC(=O)c1ccc(N2CCC3(CC2)CC(c2ccc(Cl)cc2)=NO3)c([N+](=O)[O-])c1,-7.26%,–
C/C=C(/C)C(=O)Nc1cccc(C2=NOC3(C2)C[C@@H](C(N)=O)N(C(=O)C2(C)CC2)C3)c1 (some centres not stated),-13%,–
Nc1nnc(SCn2nnc3ccccc3c2=O)s1,1.7%,–
COc1ccc(CN2CCCC(N3CCc4ccccc4C3)C2)c(O)c1 (configuration not stated),4.2%,–
O=C(CCCCCn1c(=S)[nH]c2ccsc2c1=O)NC1CCCCC1,"13.9% [at 0.46 µM, 0% is enzyme alone, no compound]",–
Cc1cc(C)c(SCCc2ccncc2)c(C)c1,0%,–
Cc1cc(NC(=O)CSc2nnc(-c3ccc(Cl)s3)o2)no1,–,2.51 µM (active)
Cn1c(SCC(=O)N2CCCCC2)nc2c(c1=O)SCC2,-0.468%,–
COc1ccc(N2CCN(S(=O)(=O)CCNC(=O)C34CC5CC(CC(C5)C3)C4)CC2)cc1,0.848%,–
CCn1c(SCc2ccccc2)nc2c(c1=O)SCC2,6.86%,–
CCOC(=O)C1(Cc2ccccc2C)CCCN(C(=O)c2ccc(COC)o2)C1 (configuration not stated),1.56%,–
CCc1nnc(NC(=O)c2c(O)c3c([nH]c2=O)CCCC3)s1,-16.4%,–
O=C(N/N=C/c1cccc(OCc2ccccc2)c1)c1ccc(Br)o1,0.996%,–
COc1ccccc1CN(C)C(=O)c1cc2ccccc2o1,-9.51%,–
NC(=S)c1ccc(C(N)=S)o1,–,15.8 µM (active)
Cc1ccccc1C(=O)N1CCN(c2ccc(NC(=O)c3cccs3)cc2)CC1,-0.0426%,–
COc1ccc(C(=O)NCC(=O)N/N=C/c2cccnc2)cc1,"0.538% [at 0.46 µM, 0% is enzyme alone, no compound]",–
CC(C)c1ccc(NC(=O)C2CCCN(S(=O)(=O)c3cccnc3)C2)cc1 (configuration not stated),0.269%,–
COc1ccc(CCNS(=O)(=O)c2cc3c(cc2C)NC(=O)CO3)cc1OC,-0.455%,–
Nc1cccc(S(=O)(=O)Nc2ccc(SC(F)F)cc2)c1,–,14.1 µM (active)
CC(CN1CCOCC1)OC(=O)c1ccc(C(C)(C)C)cc1 (configuration not stated),7.62%,–
CCOc1ccccc1NC(=S)NC(=O)CCc1ccccc1,4.02%,–
CCOC(=O)C1(CCOc2ccccc2)CCN(Cc2cc(OC)cc(OC)c2)CC1,0.213%,–
